Molecules are shown by their SMILES. Out of some 1,200 compounds screened, about 840 (70%) were called active. No rule for the calls is given here. The set was probably picked from earlier hits. A selection follows. Where a call stands in place of a potency, no number is given. Potency and affinity values are given separately.

The test in a line: compounds inducing NF-kB luciferase expression – cell-based, SH-SY5Y, dose response (AID 1241). The note with it: SH-SY5Y NF-kB promoter luciferase reporter; series mostly up to 30 µM.
As to `Oc1ccc(-c2csc(Nc3ncccn3)n2)cc1O`, the fold induction over control entry was “inactive”. Take `CC(C)(C)c1ccc(OCCn2ccccc2=O)cc1`: the fold induction over control result is “inactive”.

Regarding `COc1ccc2oc(C(=O)c3ccccc3)c(N)c2c1`, the fold induction over control entry is “inactive”. As for `COc1ccc2[nH]c(-c3cccc(F)c3)cc(=O)c2c1`, the entry is “inactive”; as for `COc1ccc(C(=S)Nc2ccc(N(C)C)cc2)cc1`, “inactive”; as for `Cc1nc(-c2ccccc2)sc1-c1ccnn1C`, “inactive”.

For `Nc1ccccc1C#Cc1ccccc1`, the fold induction over control result is “inactive”. In the case of `CCOC(=O)c1c(C)oc2c1c(C(c1cccnc1)N1CCCCC1)c(O)c1ccccc12` (stereo unspecified), the fold induction over control result was “inactive”. The value for `O=C(Nc1ccc(Cl)cc1F)c1ccccc1Br` was “inactive”; that for `CCOC(=O)c1cnc(SCCc2ccccc2)nc1N` was “inactive”. As to `O=C(O)c1cccc(N=NN2CCCCCC2)c1`, the fold induction over control entry is “inactive”. The value for `O=C(O)c1cc(N/N=C/C=C/c2ccccc2)ccc1Cl` was “inactive”; that for `COc1ccccc1OCCN1CSC(=S)N(C)C1` was “inactive”; that for `CC(C)(C)c1ccc(/C=N/Nc2cccc(C(=O)O)c2)cc1` was “inactive”. As for `O=C(O)/C=C\C(=O)Nc1ccccc1C#Cc1ccc(Br)cc1`, the entry is “inactive”. As for `Cc1ccccc1Nc1nc2ccccc2s1`, the entry is “inactive”; as for `N=c1c(C(=O)NCc2ccccc2)cc2c(=O)n3ccccc3nc2n1Cc1ccco1`, “inactive”. For the compound `O=C(/C=C/Nc1cccc([N+](=O)[O-])c1)c1cccs1`, the fold induction over control result is “inactive”. Turning to `CCOc1ccc(NC(=O)c2ccccc2O)cc1`, the fold induction over control result is “inactive”. As to `Cc1ccc(C(=O)N/N=C2\CCc3ccccc32)c(C)c1`, the fold induction over control result was “inactive”. In the case of `CCCSc1nsc(NC(=O)CCC)n1`, the fold induction over control entry was “inactive”.

For `S=C(c1ccc(-c2ccc(Br)cc2)o1)N1CCCCC1`, the fold induction over control result is “inactive”. With `Nc1ncn(CC(=O)c2ccccc2)n1`, the fold induction over control entry was “inactive”. Regarding `CCc1ccc(C(=O)NC(=S)Nc2ccc3c(c2)OCCO3)cc1`, the fold induction over control entry is “inactive”. The value for `COc1ccc(-c2nnc(SC(C)C(=O)Nc3cccc(Cl)c3)o2)cc1` (stereo unspecified) was “inactive”; that for `Cc1ccc(C(=O)/C=C/Nc2cccc([N+](=O)[O-])c2)o1` was “inactive”.

Take `Cc1ccc(C(=O)CCNc2ccc(F)c(Cl)c2)o1`: the fold induction over control entry is “inactive”. `COc1cccc(-c2noc(-c3cccnc3)n2)c1`: the fold induction over control result was “inactive”. The value for `Cc1[nH]n(C(N)=S)c(=O)c1N=Nc1ccc2ccccc2c1` was “inactive”; that for `Cc1nn(-c2ccccc2)c(N)c1N=Nc1ccccc1` was “inactive”; that for `Nc1nc(Nc2cccc(F)c2)nc2ccccc12` was “inactive”.

Take `COc1ccc(C2=NN(C(C#N)c3ccc(OC)c(OC)c3)C(c3ccccc3)C2)cc1` (stereo unspecified): the fold induction over control entry is “inactive”. Regarding `Cc1cc2nc(-c3cccnc3SCC(=O)NCc3ccco3)[nH]c2cc1C`, the fold induction over control entry is “inactive”. On to `COc1cc(/C=C/C(=O)CC(=O)/C=C/c2ccc(O)c(OC)c2)ccc1O`, for which the fold induction over control result was “inactive”. For `COC(=O)CCCSc1nccn1-c1ccccc1`, the fold induction over control result was “inactive”.

Take `Cc1ccc(/C=C/C(=O)Nc2ccccc2C(N)=O)cc1`: the fold induction over control result is “inactive”. In the case of `O=C(/C=C/Sc1ccccc1)c1ccc(Cl)cc1`, the fold induction over control entry is “inactive”.

`CC(=Nc1cccc(C)c1)c1sc2ccccc2c1O`: the fold induction over control result is “inactive”. As to `Oc1ccc(-c2csc(-c3ccccc3)n2)cc1O`, the fold induction over control entry was “inactive”. Consider `COC(=O)c1cc(-c2c(C)nn(-c3ccccc3)c2C)n[nH]1`, for which the fold induction over control entry was “inactive”. The value for `Cc1ccc(C(=O)Nc2cccc(C(=O)O)c2)cc1` was “inactive”; that for `COc1ccc(C(=O)Nc2cccc(OC)c2)cc1` was “inactive”. As for `O=C(NC1CCCC1)c1cc(-c2cccs2)on1`, the entry is “inactive”; as for `O=C(NCCn1ccc2ccccc21)c1ccc2c(c1)OCO2`, “inactive”; as for `N/C(=N\OC(=O)c1ccc2c(c1)OCO2)c1ccc(Cl)cc1`, “inactive”.

Regarding `O/N=C/c1ccc(OCc2ccccc2)c(Br)c1`, the fold induction over control entry is “inactive”. Consider `Cc1ccc(COc2ccc(/C=N/O)cc2)cc1`, for which the fold induction over control entry was “inactive”.

In the case of `COc1ccc(/C(N)=N/OC(=O)CSc2ccccc2)cc1`, the fold induction over control result was “inactive”. For the compound `O=C(CCSc1ccc(Cl)cc1)Nc1cccnc1`, the fold induction over control result is “inactive”.

For the compound `O=C(NCCc1ccccc1)c1cc(-c2ccco2)on1`, the fold induction over control result was “inactive”. As for `Cc1ccc(O)c(/C=N/NC(=O)c2[nH]ncc2Br)c1`, the fold induction over control entry was “inactive”. Take `CCCc1noc(-c2ccc(-c3ccccc3)cc2)n1`: the fold induction over control result is “inactive”.

For `CCOC(=O)c1cc(C(=O)Nc2ccccc2F)nn1C`, the fold induction over control entry is “inactive”.

In the case of `CCOC(=O)c1c(C)[nH]c(C(=O)Nc2ccc3c(c2)OCO3)c1C`, the fold induction over control entry was “inactive”.

For the compound `CCOC(=O)c1c(NC(=O)CC(C)C)sc(C(C)=O)c1C`, the fold induction over control result is “inactive”. As for `CC(=O)Nc1ccc(N=Nc2ccccc2)cc1`, the entry is “inactive”. As for `COc1cccc(C(=O)Oc2ccccc2/C=C\C(=O)c2cc3ccccc3o2)c1`, the entry is “inactive”. Turning to `O=C(/C(=C/c1ccc(Cl)cc1)c1nc2ccccc2[nH]1)c1ccccc1`, the fold induction over control entry was “inactive”.

With `COc1ccc2cc(CCNC(=O)c3cccs3)c(=O)[nH]c2c1`, the fold induction over control result is “inactive”.

On to `CCOC(=O)C1=C(c2ccccc2)O/C(=C(/C#N)C(F)(F)F)S1`, for which the fold induction over control entry is “inactive”.

Regarding `COc1ccc(-c2cnn3c(N)c(S(=O)(=O)C(C)(C)C)cnc23)cc1`, the fold induction over control entry was “inactive”.

On to `CCc1nc2ccc(C(=O)O)cc2nc1CC`, for which the fold induction over control entry is “inactive”. As for `Cc1ccc(-c2nc3ccccc3s2)cc1NC(=S)NC(=O)c1ccccc1`, the entry is “inactive”. The value for `CCOc1ccc(NC(=O)c2nsc(Cl)c2Cl)cc1` was “inactive”; that for `CC(C)(C)c1ccc(NC(=O)Nc2ccc(OCC(=O)N3CCOCC3)cc2)cc1` was “inactive”. As for `O=C(OCC(=O)N1CCOCC1)c1ccccc1Cc1ccccc1`, the fold induction over control entry was “inactive”. The value for `CCc1ccc(NC(=O)c2cc(C(C)C)on2)cc1` was “inactive”. As for `CCc1ccc(NC(=O)c2ccc3ncsc3c2)cc1`, the entry is “inactive”.

For `Cc1nc2ccc(NC(=O)Cc3ccccc3F)cc2s1`, the fold induction over control entry was “inactive”.

As for `O=C(O)c1ccc(-c2nc(-c3ccc(Cl)cc3)cs2)cc1`, the fold induction over control result was “inactive”. As for `O=C(c1ccccc1)c1cnc(-c2ccccc2)s1`, the entry is “inactive”; as for `Oc1ccc2c(c1)oc1cc(O)ccc12`, “inactive”; as for `CN=c1scc(C)n1/N=C/c1cc(Br)c(O)c(Br)c1`, “inactive”. The value for `COc1ccc(C(=O)OCCc2ccc(O)cc2)cc1` was “inactive”; that for `COc1ccc(OCc2cccc(C(=O)Nn3cc([N+](=O)[O-])cn3)c2)cc1` was “inactive”. The value for `O=C(OCC(F)(F)F)c1cccc(COc2ccc3ccccc3c2)c1` was “inactive”. Take `O=C(COC(=O)C1CCCCC1)Nc1ccc([N+](=O)[O-])cc1`: the fold induction over control entry was “inactive”. Regarding `Cc1cccn2cc(-c3ccc(Cl)cc3)nc12`, the fold induction over control result is “inactive”. As for `Cc1ccc(Nc2n[nH]c(C)c2[N+](=O)[O-])c(C)c1`, the entry is “inactive”.

In the case of `CC(=O)c1cc(NC(=O)c2ccccc2)c(=O)oc1C`, the fold induction over control result was “inactive”.

Turning to `CCOC(=O)c1sc(NC(=O)c2ccccc2OC)nc1C`, the fold induction over control entry was “inactive”.

For the origin of these results see PubChem BioAssay AID1241 (SRMLSC, 2008).
